Holding throughout (experiment): yeast three-hybrid, YBZ-1, SC-Leu-His + 0.5 mM 3-AT, 4 days
What all share (conditions): tags: N-Gal4 AD-HA kept; label: inside an RPR1-promoter hybrid RNA with tandem MS2 sites; ssRNA

One assay addresses PUM1 PUF domain R7-GRR (Homo sapiens, UniProt Q14671 828-1176, S1079G;N1080R;E1083R). Put shortly: (§1)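 Pumilio-1 PUF domain libraries, randomized (NNK) at the three base-contacting residues of each repeat, were co-expressed with matching RNA elements from a centromeric plasmid in strain YBZ-1 (LexA–MS2 coat fusion, HIS3 reporter). Transformants were plated on SC-Leu (input) and SC-Leu-His + 0.5 mM 3-AT (selection) for four days, and repeat regions were PCR-amplified and Illumina-sequenced. The interaction score is the log2 change in variant frequency from input to selection, with pseudocount 1 where absent.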

For the next assay, the target named is PUM1 PUF domain R7-GSK (Homo sapiens, UniProt Q14671 828-1176, S1079G;N1080S;E1083K). Put shortly:
as §1

The target in another assay is PUM1 PUF domain R1-RSV (Homo sapiens, UniProt Q14671 828-1176, S863R;R864S;Q867V). Put shortly:
as §1

Another assay has as its target PUM1 PUF domain R1-GLQ (Homo sapiens, UniProt Q14671 828-1176, S863G;R864L). In short, it runs like this: as §1
In a further assay the target is PUM1 PUF domain R1-RIM (Homo sapiens, UniProt Q14671 828-1176, S863R;R864I;Q867M). In short, it runs like this: as §1
A further assay deals with PUM1 PUF domain R1-KLM (Homo sapiens, UniProt Q14671 828-1176, S863K;R864L;Q867M). Put shortly:
as §1

A further assay addresses PUM1 PUF domain R5-RHH (Homo sapiens, UniProt Q14671 828-1176, C1007R;R1008H;Q1011H). In short, it runs like this: as §1
A further assay concerns the target PUM1 PUF domain R5-SAP (Homo sapiens, UniProt Q14671 828-1176, C1007S;R1008A;Q1011P). Put shortly: as §1
The target of the next assay is PUM1 PUF domain R4-LNA (Homo sapiens, UniProt Q14671 828-1176, N971L;H972N;Q975A). Put shortly: as §1
The next assay has as its target PUM1 PUF domain R1-SRE (Homo sapiens, UniProt Q14671 828-1176, Q867E). Put shortly: as §1
For another assay, the target named is PUM1 PUF domain R3-LNA (Homo sapiens, UniProt Q14671 828-1176, C935L;R936N;Q939A). In short, it runs like this:
as §1

A further assay concerns the target PUM1 PUF domain R3-KSS (Homo sapiens, UniProt Q14671 828-1176, C935K;R936S;Q939S). Put shortly:
as §1

The target of the next assay is PUM1 PUF domain R3-LYT (Homo sapiens, UniProt Q14671 828-1176, C935L;R936Y;Q939T). Put shortly:
as §1

A further assay has as its target T1, PUM1 PUF domain R6-RWW (Homo sapiens, UniProt Q14671 828-1176, N1043R;Y1044W;Q1047W).
T1 sequence: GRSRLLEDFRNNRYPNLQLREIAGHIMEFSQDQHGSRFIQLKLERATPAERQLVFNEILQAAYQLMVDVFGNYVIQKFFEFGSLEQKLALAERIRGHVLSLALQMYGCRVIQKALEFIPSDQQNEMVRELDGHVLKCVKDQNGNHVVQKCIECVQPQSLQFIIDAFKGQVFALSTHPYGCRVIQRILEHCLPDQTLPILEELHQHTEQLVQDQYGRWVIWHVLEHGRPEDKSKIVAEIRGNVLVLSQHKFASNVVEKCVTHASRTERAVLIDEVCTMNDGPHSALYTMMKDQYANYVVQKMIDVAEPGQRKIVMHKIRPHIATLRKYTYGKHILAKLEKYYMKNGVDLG
In short, it runs like this: as §1

The target of another assay is PUM1 PUF domain R2-SWR (Homo sapiens, UniProt Q14671 828-1176, N899S;Y900W;Q903R). In short, it runs like this:
as §1

A further assay deals with PUM1 PUF domain R5-NGS (Homo sapiens, UniProt Q14671 828-1176, C1007N;R1008G;Q1011S). Put shortly: as §1
Chain of PUM1 PUF domain R5-NGS (Q14671 828-1176 C1007N/R1008G/Q1011S): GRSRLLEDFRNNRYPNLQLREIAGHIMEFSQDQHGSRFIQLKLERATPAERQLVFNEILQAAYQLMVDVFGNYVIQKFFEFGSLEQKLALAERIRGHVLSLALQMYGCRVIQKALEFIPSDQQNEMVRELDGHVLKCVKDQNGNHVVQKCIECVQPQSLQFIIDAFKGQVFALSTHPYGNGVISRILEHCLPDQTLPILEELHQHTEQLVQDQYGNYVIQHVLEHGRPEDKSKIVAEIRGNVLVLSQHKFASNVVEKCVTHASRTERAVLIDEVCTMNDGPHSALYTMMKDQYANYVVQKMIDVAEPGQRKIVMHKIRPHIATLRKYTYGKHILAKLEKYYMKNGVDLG
Another assay deals with PUM1 PUF domain R8-QFP (Homo sapiens, UniProt Q14671 828-1176, N1122Q;Y1123F;Q1126P). In short, it runs like this:
as §1

Among the data in paper PMC8384837, “Expanding the binding specificity for RNA recognition by a PUF domain” are binding signal values, retold here.

Chain of PUM1 PUF domain R1-KLM (Q14671 828-1176 S863K/R864L/Q867M): as the sequence (Q14671 828-1176 C1007N/R1008G/Q1011S) above, with S36K, R37L, Q40M, N180C, G181R, S184Q counted along it
Chain of PUM1 PUF domain R7-GSK (Q14671 828-1176 S1079G/N1080S/E1083K): as the sequence (Q14671 828-1176 C1007N/R1008G/Q1011S) above, with N180C, G181R, S184Q, S252G, N253S, E256K counted along it
Chain of PUM1 PUF domain R5-RHH (Q14671 828-1176 C1007R/R1008H/Q1011H): as the sequence (Q14671 828-1176 C1007N/R1008G/Q1011S) above, with N180R, G181H, S184H counted along it
Chain of PUM1 PUF domain R2-SWR (Q14671 828-1176 N899S/Y900W/Q903R): as the sequence (Q14671 828-1176 C1007N/R1008G/Q1011S) above, with N72S, Y73W, Q76R, N180C, G181R, S184Q counted along it
Chain of PUM1 PUF domain R5-SAP (Q14671 828-1176 C1007S/R1008A/Q1011P): as the sequence (Q14671 828-1176 C1007N/R1008G/Q1011S) above, with N180S, G181A, S184P counted along it

For the sequence “GGCUAGAACUAGUGGAUCCCCCGGCGCCCGGCGGCUCGAGCCCGGGUAAGUUUAAAUAGUCUGCAUGCCGCCGGGCGCCAUGCCUGCAGGUCGACUCUAGAAAACAUG”, the figures for the binding signal in the assay with PUM1 PUF domain R7-GRR and with PUM1 PUF domain R7-GSK were 5.06 log2 enrichment (interaction score) and 4.61 log2 enrichment (interaction score), respectively.

As to “GGCUAGAACUAGUGGAUCCCCCGGCGCCCGGCGGCUCGAGCCCGGGUAAGUCUAAAUAGUCUGCAUGCCGCCGGGCGCCAUGCCUGCAGGUCGACUCUAGAAAACAUG”, the binding signal with PUM1 PUF domain R7-GRR is 2.81 log2 enrichment (interaction score).

On to “GGCUAGAACUAGUGGAUCCCCCGGCGCCCGGCGGCUCGAGCCCGGGUAAGUGUAAAUUGUCUGCAUGCCGCCGGGCGCCAUGCCUGCAGGUCGACUCUAGAAAACAUG”, for which the binding signal with PUM1 PUF domain R1-RSV was 2.17 log2 enrichment (interaction score); with PUM1 PUF domain R1-GLQ it was 2.93 log2 enrichment (interaction score); with PUM1 PUF domain R1-RIM it was 3.48 log2 enrichment (interaction score).

Take “GGCUAGAACUAGUGGAUCCCCCGGCGCCCGGCGGCUCGAGCCCGGGUAAGUGUAAAUCGUCUGCAUGCCGCCGGGCGCCAUGCCUGCAGGUCGACUCUAGAAAACAUG”: the binding signal with PUM1 PUF domain R1-RSV is 3.6 log2 enrichment (interaction score); with PUM1 PUF domain R1-KLM it was 3.89 log2 enrichment (interaction score).

“GGCUAGAACUAGUGGAUCCCCCGGCGCCCGGCGGCUCGAGCCCGGGUAAGUGUGAAUAGUCUGCAUGCCGCCGGGCGCCAUGCCUGCAGGUCGACUCUAGAAAACAUG”: the binding signal was 3.25 log2 enrichment (interaction score) in the assay with PUM1 PUF domain R5-RHH and 3.23 log2 enrichment (interaction score) with PUM1 PUF domain R5-SAP.

In the case of “GGCUAGAACUAGUGGAUCCCCCGGCGCCCGGCGGCUCGAGCCCGGGUAAGUGUAUAUAGUCUGCAUGCCGCCGGGCGCCAUGCCUGCAGGUCGACUCUAGAAAACAUG”, the binding signal with PUM1 PUF domain R4-LNA was 2.84 log2 enrichment (interaction score).

On to “GGCUAGAACUAGUGGAUCCCCCGGCGCCCGGCGGCUCGAGCCCGGGUAAGUGUAAAUGGUCUGCAUGCCGCCGGGCGCCAUGCCUGCAGGUCGACUCUAGAAAACAUG”, for which the binding signal is 0.59 log2 enrichment (interaction score) with PUM1 PUF domain R1-KLM and 4.42 log2 enrichment (interaction score) with PUM1 PUF domain R1-SRE.

For “GGCUAGAACUAGUGGAUCCCCCGGCGCCCGGCGGCUCGAGCCCGGGUAAGUGUAAUUAGUCUGCAUGCCGCCGGGCGCCAUGCCUGCAGGUCGACUCUAGAAAACAUG”, the results for the binding signal with PUM1 PUF domain R3-LNA, with PUM1 PUF domain R3-KSS and with PUM1 PUF domain R3-LYT were 2.71 log2 enrichment (interaction score), 2.98 log2 enrichment (interaction score) and 5.26 log2 enrichment (interaction score), respectively.

Regarding “GGCUAGAACUAGUGGAUCCCCCGGCGCCCGGCGGCUCGAGCCCGGGUAAGUGUAAGUAGUCUGCAUGCCGCCGGGCGCCAUGCCUGCAGGUCGACUCUAGAAAACAUG”, in the assay with PUM1 PUF domain R3-LNA, the binding signal is 3.41 log2 enrichment (interaction score).

Take “GGCUAGAACUAGUGGAUCCCCCGGCGCCCGGCGGCUCGAGCCCGGGUAAGUGUAAAUAGUCUGCAUGCCGCCGGGCGCCAUGCCUGCAGGUCGACUCUAGAAAACAUG”: the binding signal with PUM1 PUF domain R6-RWW is 4.3 log2 enrichment (interaction score); in the assay with PUM1 PUF domain R3-LYT it was 3.3 log2 enrichment (interaction score).

On to “GGCUAGAACUAGUGGAUCCCCCGGCGCCCGGCGGCUCGAGCCCGGGUAAGUGUAAACAGUCUGCAUGCCGCCGGGCGCCAUGCCUGCAGGUCGACUCUAGAAAACAUG”, for which the binding signal in the assay with PUM1 PUF domain R2-SWR was 4.79 log2 enrichment (interaction score).

On to “GGCUAGAACUAGUGGAUCCCCCGGCGCCCGGCGGCUCGAGCCCGGGUAAGUGUUAAUAGUCUGCAUGCCGCCGGGCGCCAUGCCUGCAGGUCGACUCUAGAAAACAUG”, for which the binding signal with PUM1 PUF domain R5-NGS is 4.12 log2 enrichment (interaction score).

Turning to “GGCUAGAACUAGUGGAUCCCCCGGCGCCCGGCGGCUCGAGCCCGGGUAAGCGUAAAUAGUCUGCAUGCCGCCGGGCGCCAUGCCUGCAGGUCGACUCUAGAAAACAUG”, the binding signal in the assay with PUM1 PUF domain R8-QFP was 4.49 log2 enrichment (interaction score).
